This passage reports outcome results from PubChem BioAssay AID618 (Sanford-Burnham Center for Chemical Genomics, 2007).

Out of some 87,000 compounds screened, about 540 (0.62%) were called active. No rule for the calls is given here. What follows is part of a selection rich in actives, with near analogues and random picks from the rest. Entries with a potency or affinity are not part of this list.

The nature of this experiment: inhibitors of MT1-MMP promoter transcription, cell-based, luciferase reporter, luminescence (AID 618).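 Also: actives suppress MT1-MMP promoter-driven transcription so potencies describe inhibitors.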 The conditions noted are these: MT1-MMP promoter luciferase reporter cells. On the technique in general: In a reporter assay the amount or activity of a reporter protein is the signal.
As to `O=c1[nH]c(=O)n([C@H]2C[C@H](O)[C@@H](CO)O2)cc1C(F)(F)F`, the result was inactive.
The result for `CCCn1c(C)cc(-c2csc(N)n2)c1C` reads “inactive”; that for `c1ccc(-c2nnc(-c3cccc(-c4nnc(-c5ccccc5)o4)c3)o2)cc1`, “inactive”.
As to `Cc1oc(C)c(C(=O)Nc2ccc(CC(=O)O)cc2)c1C(=O)Nc1ccc(CC(=O)O)cc1`, the call was inactive.
`CC(C)CNC(=O)c1ccccc1NC(=O)c1ccccc1N(C)S(C)(=O)=O`: the result was inactive.
The result for `Clc1ccc(-c2nnc3n2CCCCC3)cc1` reads “inactive”; that for `O=C(Nc1ccc(N2CCOCC2)c(Cl)c1)c1ccco1`, “inactive”.
Take `COc1ccccc1-c1cc(C(F)(F)F)nc(S(=O)(=O)CCCC(=O)O)n1`: the result was inactive.
With `Oc1c(CN2CCOCC2)cc(COCc2ccccc2)c2cccnc12`, the result was inactive.
The result for `CC(Oc1ccc(Cl)cc1Cl)C(=O)NCc1ccncc1` (stereo not drawn) reads “inactive”.
The same measure for `COC(=O)c1ccc2c(c1)C(C)(C)C(/C=C/c1ccc(OC)c(OC)c1OC)=[N+]2C`: “active”.
With `CN1CC=C2C(C#N)=C(N)C(C#N)(C#N)[C@H](c3ccoc3)[C@H]2C1`, the call was inactive.
On to `CCCN(CCC)S(=O)(=O)c1cccc(C(=O)Nc2ccc3c(c2)OCO3)c1`, for which the compound was called inactive.
On to `O=C(NCCc1nc2ccccc2[nH]1)c1ccc(F)cc1`, for which the outcome was inactive.
Consider `Cc1ccc(C(=O)CC2(O)C(=O)N(Cc3ccc4c(c3)OCO4)c3ccccc32)cc1` (stereo not drawn), for which the call was inactive.
The result for `COc1cccc2cc(-c3cn4ccc(C)cc4n3)c(=O)oc12` reads “inactive”; that for `O=C(NCCCCCNC(=O)c1ccco1)c1ccco1`, “inactive”.
The same measure for `CCOC(=O)C1CCCCN1C(=O)CCc1c(C)nc2ncnn2c1C` (stereo not drawn): “inactive”.
The same measure for `COc1ccc(C)cc1S(=O)(=O)N(C)CC(=O)Nc1ccccc1`: “inactive”.
Turning to `COc1ccc(C(=O)N2CCN(c3cccc(Cl)c3)CC2)c(OC)c1`, the result was inactive.
The same measure for `COc1ccc(Nc2cc(C)nc(-n3nc(C)cc3C)n2)cc1`: “active”; for `COc1ccc(Cl)cc1NS(=O)(=O)c1ccc(OC)c(OC)c1`: “inactive”.
As for `COc1ccc(NC(=O)NCCCN2CCc3ccccc3C2)cc1`, the compound was classed as inactive.
The result for `OC(CCN1CCCC1)(c1ccccc1)C1CCCCC1` (stereo not drawn) reads “inactive”; that for `COc1ccc(C2=Nc3cc(C)ccc3OC2)cc1`, “inactive”.
Turning to `COCCNC(=O)CN1c2ccccc2CC1C` (stereo not drawn), the compound was called inactive.
The same measure for `COc1ccc(OCc2nc3ccccc3[nH]2)cc1`: “inactive”; for `CCN1C(=O)C(CC(=O)N2CCN(C(c3ccccc3)c3ccccc3)CC2)N(CC)C1=O` (stereo not drawn): “inactive”; for `c1ccc(-c2cn3c(n2)CCC3)cc1`: “inactive”.
The result for `Cc1ccc2c(c1)c1c3n2CCN(C(=O)CN2CCN(C)CC2)C3CCC1` (stereo not drawn) reads “inactive”.
The same measure for `O=C1CC(c2ccc(S(=O)(=O)N3CCCCC3)cc2)CN1` (stereo not drawn): “inactive”; for `COc1ccc(-c2cn3c(n2)CCC3)cc1`: “inactive”; for `COC(=O)CSc1nnc(Cc2ccccc2)n1-c1ccc(C)cc1`: “inactive”.
As to `O=C(C1CCCN(Cc2ccccc2)C1)N1CCc2ccccc2C1` (stereo not drawn), the compound was classed as inactive.
Regarding `O=C1CC(c2ccco2)c2ccc3ccccc3c2N1` (stereo not drawn), the result was inactive.
The same measure for `Cc1cc(NC(=O)CSc2nc3c(sc4ccccc43)c(=O)n2CCc2ccccc2)n[nH]1`: “inactive”.
As for `Cc1ccc(C)c(OCCCC(=O)O)c1`, the call was inactive.
`CCOc1ccc(S(=O)(=O)NCCC2=CCCCC2)c2ccccc12`: the compound was classed as inactive.
The same measure for `CCSC1=C(C#N)C(c2ccccc2C)CC(=O)N1` (stereo not drawn): “inactive”; for `CC(C)(C)C(=O)NC1CCN(S(C)(=O)=O)CC1`: “inactive”; for `N#C/C(=C/c1ccc(N2CCOCC2)o1)c1nc2ccccc2[nH]1`: “inactive”.
In the case of `Cc1csc2nc(CSc3ccc(Cl)cc3)cn12`, the call was inactive.
The result for `Cc1cccc(NC(=O)COC(=O)CNC(=O)C2CCCCC2)c1` reads “inactive”; that for `Cc1ccc(CN(c2ccc(C(=O)NCc3ccccn3)cc2)S(C)(=O)=O)cc1`, “inactive”.
The result for `CCn1c(=O)c(=O)n(CC)c2cc(S(=O)(=O)Nc3cccc(OC)c3)ccc21` reads “inactive”; that for `CCOc1cccc2cc(-c3nnc(-c4ccccc4)o3)c(=O)oc12`, “inactive”; that for `CN(C(=O)c1ccno1)c1nnc(-c2cnccn2)s1`, “inactive”.
The result for `Cc1nn(C)c(C)c1CN(C)C(=O)c1cc2n(n1)C(C(F)(F)F)CC(c1cccs1)N2` (stereo not drawn) reads “inactive”; that for `CCN(CC)C(=O)N1CCn2c(nc3ccccc32)C1`, “inactive”.
Take `COc1ccc(NC(=O)c2cnc3sccn3c2=O)cc1`: the compound was called inactive.
Turning to `O=C(Nc1cccnc1)c1c(F)c(F)c(F)c(F)c1F`, the result was inactive.
The same measure for `CN1CCN(/C=N/c2sc3c(c2C#N)CCCCC3)CC1`: “inactive”; for `c1cncc(CNc2c3c(nc4nnnn24)CCCC3)c1`: “inactive”.
The result for `O=C(Nc1cnccn1)c1ccncc1` reads “inactive”; that for `CCOC(=O)c1[nH]c(C)c(C(=O)Nc2cc(Cl)ccc2C)c1C`, “active”; that for `Cc1ccc(C)c(SCC(=O)OCC(=O)Nc2ccc(S(=O)(=O)N3CCOCC3)cc2)c1`, “inactive”.
With `Cc1ccc2cc(CCNC(=O)C(C)C)c(=O)[nH]c2c1`, the call was inactive.
The result for `C=CCOc1cccc(C2C(C(=O)c3ccco3)=C(O)C(=O)N2CCN2CCOCC2)c1` (stereo not drawn) reads “inactive”; that for `CCCCCC(=O)N(O)C1CC(=O)N(c2ccccc2)C1=O` (stereo not drawn), “inactive”.
On to `Cc1cc(C)cc(-c2nc(-c3ccncc3)no2)c1`, for which the outcome was inactive.
The same measure for `Cc1ccc(S(=O)(=O)NC(=O)Nc2c(C)n(C)n(-c3ccccc3)c2=O)cc1`: “inactive”; for `Cc1nc2ccc3nc(NC(=O)C4COc5ccccc5O4)sc3c2s1` (stereo not drawn): “inactive”; for `Oc1c(C(c2ccco2)N2CCOCC2)sc2ncnn12` (stereo not drawn): “inactive”.
The same measure for `CCC(C(=O)c1ccc(O)cc1)c1ccccc1` (stereo not drawn): “inactive”; for `Cc1ccc(C)c(N2CCN(C(=O)c3ccc(CS(=O)(=O)c4ccccc4C)o3)CC2)c1`: “inactive”; for `CC1CN(Cc2nc3c(c(=O)[nH]c(=O)n3C)n2CC(N)=O)CC(C)O1` (stereo not drawn): “inactive”.
With `COc1cccc(-c2nc(-c3ccccc3)no2)c1`, the result was inactive.
The result for `CCOCCCNC(=O)c1ccc2c(c1)OCO2` reads “inactive”; that for `Cn1c(=O)cc(SCC(=O)NCC2CCCO2)c2ccccc21` (stereo not drawn), “inactive”.
Take `O=C(Nc1nnc(-c2ccc(Cl)s2)o1)C1CCCCC1`: the call was inactive.
Consider `CC(C)C(=O)Nc1ccc2oc(-c3cc(F)c(F)cc3Cl)nc2c1`, for which the result was inactive.
On to `CCOc1nc(C)ccc1-c1noc(-c2ccco2)n1`, for which the result was inactive.
Consider `O=C(Nc1ccc(-c2nc3cc(Cl)ccc3o2)cc1)C1CCCO1` (stereo not drawn), for which the result was inactive.
